Activity calls are given as the source filed them. How the source made its calls: active means hit-call score of the fitted dose curve at least 0.9, where 1 is the maximum; inactive means score below 0.9.
Experiments:
[1] = read-out: Tissue plasminogen activator (tPA), PLAT (gene 5327); assay: BSK_BE3C_tPA: BioMAP Diversity Plus: BE3C Assay for Tissue plasminogen activator (tPA) Biomarker Activity (AID 2283041); conditions: primary human bronchial epithelial cells; actives raise or lower the signal
Outline: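 Primary human bronchial epithelial cells in the BE3C system, exposed to compound for 24 h. tPA was quantified by ELISA; DMSO served as baseline, with gain or loss of signal fitted. Cytotoxicity checked in parallel cultures by SRB total-protein staining.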

[2] = read-out: Interleukin-8 (IL8), CXCL8 (gene 3576); assay: BSK_CASM3C_IL8: BioMAP Diversity Plus: CASM3C Assay for Interleukin-8 (IL8) Biomarker Activity (AID 2283042); conditions: primary human coronary artery smooth muscle cells; actives raise or lower the signal;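 further: IL-8 protein level quantified by ELISA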
[3] = read-out: Human Leukocyte Antigen - DR isotype (HLADR), HLA-DRA (gene 3122); assay: BSK_CASM3C_HLADR: BioMAP Diversity Plus: CASM3C Assay for Human Leukocyte Antigen - DR isotype (HLADR) Biomarker Activity (AID 2283043); conditions: primary human coronary artery smooth muscle cells; actives raise or lower the signal;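 further: cell-surface HLA-DR protein level quantified by ELISA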
[4] = read-out: Macrophage colony-stimulating factor (MCSF), CSF1 (gene 1435); assay: BSK_CASM3C_MCSF: BioMAP Diversity Plus: CASM3C Assay for Macrophage colony-stimulating factor (MCSF) Biomarker Activity (AID 2283044); conditions: primary human coronary artery smooth muscle cells; actives raise or lower the signal;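 further: M-CSF protein amount quantified by ELISA after 24 h exposure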
[5] = read-out: Low-density lipoprotein receptor (LDLR), LDLR (gene 3949); assay: BSK_CASM3C_LDLR: BioMAP Diversity Plus: CASM3C Assay for Low-density lipoprotein receptor (LDLR) Biomarker Activity (AID 2283045); conditions: primary human coronary artery smooth muscle cells; actives raise or lower the signal;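 further: LDLR protein level on the cell surface quantified by ELISA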
[6] = read-out: Monocyte Chemoattractant Protein-1 (MCP1), CCL2 (gene 6347); assay: BSK_CASM3C_MCP1: BioMAP Diversity Plus: CASM3C Assay for Monocyte Chemoattractant Protein-1 (MCP1) Biomarker Activity (AID 2283046); conditions: primary human coronary artery smooth muscle cells; actives raise or lower the signal;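 further: MCP-1 level quantified by ELISA 24 h after dosing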
[7] = BSK_CASM3C_Proliferation: Cell Proliferation Assessment in the BioMAP Diversity Plus: CASM3C Assay (AID 2283047); conditions: primary human coronary artery smooth muscle cells;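 further: sulforhodamine B total protein stain as relative cell number at 560 nm; sub-confluent cells exposed 48 h before staining; fitted both ways against DMSO so gain or loss of cell number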
[8] = read-out: Monokine induced gamma interferon (MIG), CXCL9 (gene 4283); assay: BSK_CASM3C_MIG: BioMAP Diversity Plus: CASM3C Assay for Monokine induced gamma interferon (MIG) Biomarker Activity (AID 2283048); conditions: primary human coronary artery smooth muscle cells; actives raise or lower the signal;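 further: MIG protein level measured by ELISA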
[9] = read-out: serum amyloid A (SAA), SAA1 (gene 6288); assay: BSK_CASM3C_SAA: BioMAP Diversity Plus: CASM3C Assay for serum amyloid A (SAA) Biomarker Activity (AID 2283049); conditions: primary human coronary artery smooth muscle cells; actives raise or lower the signal;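 further: SAA protein level quantified by ELISA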
[10] = BSK_CASM3C_SRB: Viability Assessment in the BioMAP Diversity Plus: CASM3C Assay (AID 2283050); conditions: primary human coronary artery smooth muscle cells
[11] = read-out: Thrombomodulin, THBD (gene 7056); assay: BSK_CASM3C_Thrombomodulin: BioMAP Diversity Plus: CASM3C Assay for Thrombomodulin Biomarker Activity (AID 2283051); conditions: primary human coronary artery smooth muscle cells; actives raise or lower the signal;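 further: thrombomodulin protein level measured by ELISA 24 h after dosing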
[12] = read-out: Tissue Factor, F3 (gene 2152); assay: BSK_CASM3C_TissueFactor: BioMAP Diversity Plus: CASM3C Assay for Tissue Factor Biomarker Activity (AID 2283052); conditions: primary human coronary artery smooth muscle cells; actives raise or lower the signal;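 further: cell surface tissue factor protein level read by ELISA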
[13] = read-out: Interferon-gamma inducible Protein 10 (IP10), CXCL10 (gene 3627); assay: BSK_hDFCGF_IP10: BioMAP Diversity Plus: hDFCGF Assay for Interferon-gamma inducible Protein 10 (IP10) Biomarker Activity (AID 2283053); conditions: primary human foreskin fibroblasts; actives raise or lower the signal
Outline: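 Primary human foreskin fibroblasts exposed to chemicals for 24 h. IP-10 measured by ELISA; changes fitted bidirectionally against DMSO baseline.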

[14] = read-out: Urokinase-type plasminogen activator receptor (uPAR), PLAUR (gene 5329); assay: BSK_CASM3C_uPAR: BioMAP Diversity Plus: CASM3C Assay for Urokinase-type plasminogen activator receptor (uPAR) Biomarker Activity (AID 2283054); conditions: primary human coronary artery smooth muscle cells; actives raise or lower the signal;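 further: cell-surface uPAR protein level quantified by ELISA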
[15] = read-out: Vascular cell adhesion molecule 1 (VCAM1), VCAM1 (gene 7412); assay: BSK_CASM3C_VCAM1: BioMAP Diversity Plus: CASM3C Assay for Vascular cell adhesion molecule 1 (VCAM1) Biomarker Activity (AID 2283055); conditions: primary human coronary artery smooth muscle cells; actives raise or lower the signal;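 further: VCAM-1 protein level quantified by ELISA on the cells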
[16] = read-out: Collagen III, COL3A1 (gene 1281); assay: BSK_hDFCGF_CollagenIII: BioMAP Diversity Plus: hDFCGF Assay for Collagen III Biomarker Activity (AID 2283056); conditions: primary human foreskin fibroblasts; actives raise or lower the signal
Outline: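 Response relative to DMSO, fitted in both directions, reflects ELISA-measured collagen III in human primary skin fibroblasts 24 h after compound addition.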

[17] = read-out: Epidermal growth factor receptor (EGFR), EGFR (gene 1956); assay: BSK_hDFCGF_EGFR: BioMAP Diversity Plus: hDFCGF Assay for Epidermal growth factor receptor (EGFR) Biomarker Activity (AID 2283057); conditions: primary human foreskin fibroblasts; actives raise or lower the signal
Outline: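 Primary human foreskin fibroblasts (hDFCGF system), sampled 24 h after dosing; EGFR quantified by ELISA. Bidirectional fit relative to DMSO baseline; SRB total-protein staining in parallel cultures for cytotoxicity.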

[18] = read-out: Interleukin-8 (IL8), CXCL8 (gene 3576); assay: BSK_hDFCGF_IL8: BioMAP Diversity Plus: hDFCGF Assay for Interleukin-8 (IL8) Biomarker Activity (AID 2283058); conditions: primary human foreskin fibroblasts; actives raise or lower the signal
Outline: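 Fibroblast monolayers (human foreskin, hDFCGF) received test chemical for 24 h before ELISA detection of IL-8; either increases or decreases relative to DMSO count as activity.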

[19] = BSK_hDFCGF_Proliferation: Cell Proliferation Assessment in the BioMAP Diversity Plus: hDFCGF Assay (AID 2283059); conditions: primary human foreskin fibroblasts;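 further: curves fitted for both rise and fall of signal versus DMSO baseline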
Outline: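 Total protein read at 560 nm after 0.1% SRB staining of TCA-fixed human skin fibroblasts, […]. Activity is fitted in both directions relative to DMSO as baseline.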

[20] = read-out: Macrophage colony-stimulating factor (MCSF), CSF1 (gene 1435); assay: BSK_hDFCGF_MCSF: BioMAP Diversity Plus: hDFCGF Assay for Macrophage colony-stimulating factor (MCSF) Biomarker Activity (AID 2283060); conditions: primary human foreskin fibroblasts; actives raise or lower the signal
Outline: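 fibroblasts (human foreskin, primary), 24 h post-dose; M-CSF by ELISA; bidirectional fit, DMSO = baseline.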

Measured: AC50

CC(O)CC(C)(C)O (stereo not given)
active: [19] 14.1 µM
inactive: all other assays above

CC1(C)NC(=O)N(c2ccc([N+](=O)[O-])c(C(F)(F)F)c2)C1=O
active: [4] 11.8 µM | [7] 11.8 µM
inactive: all other assays above

CC/C(=C(/CC)c1ccc(O)cc1)c1ccc(O)cc1
active: [1] 14.3 µM | [2] 1.17 µM | [5] 8.57 µM | [6] 0.345 µM | [7] 20 µM | [9] 33.7 µM | [10] 29.9 µM | [12] 11 µM | [13] 20 µM | [15] 20 µM | [16] 11.4 µM | [19] 7.02 µM | [20] 20 µM
inactive: [3] | [4] | [8] | [11] | [14] | [17] | [18]

NCc1cccc(C2CCN(C(=O)c3ccc(C#Cc4ccccc4F)o3)CC2)c1
active: [1] 7.07 µM | [2] 34.7 µM | [3] 13.3 µM | [4] 28.4 µM | [5] 35.3 µM | [7] 22.3 µM | [8] 34 µM | [9] 27.7 µM | [10] 16 µM | [11] 4.76 µM | [13] 8.64 µM | [14] 30.7 µM | [15] 15.9 µM | [16] 5.12 µM | [17] 12.6 µM | [18] 11.9 µM | [19] 5.81 µM | [20] 7.78 µM
inactive: [6] | [12]

Clc1cc(Cl)c2c(c1)N=C1CCCCCN1C2
inactive: all assays above

CCO[Si](CCCNC(N)=O)(OCC)OCC
inactive: all assays above

Clc1ccccc1C(c1ccccc1)(c1ccccc1)n1ccnc1
inactive: [17]
active: [1] 5.41 µM | [2] 36.6 µM | [3] 28 µM | [4] 32.6 µM | [5] 36.9 µM | [6] 34.4 µM | [7] 22.5 µM | [8] 39.2 µM | [9] 27.1 µM | [10] 29.1 µM | [11] 4.88 µM | [12] 20 µM | [13] 9.81 µM | [14] 28.4 µM | [15] 31.9 µM | [16] 5.5 µM | [18] 9.77 µM | [19] 5.53 µM | [20] 5.68 µM

CC[C@H](NC(=O)c1cc(F)ccc1NS(=O)(=O)c1cccc2cccnc12)c1ccccc1
active: [5] 7.05 µM | [11] 10.8 µM | [16] 8.58 µM | [19] 21.5 µM
inactive: all other assays above

COc1ccc2cc(S(=O)(=O)N[C@H](CC(=O)N[C@H](Cc3ccc(CN4[C@H](C)CCC[C@@H]4C)cc3)C(=O)N(C)C(C)C)c3ccc4c(c3)OCO4)ccc2c1
active: [1] 7.92 µM | [3] 27.8 µM | [5] 0.966 µM | [7] 24.9 µM | [10] 19.1 µM | [11] 7.64 µM | [13] 30.4 µM | [16] 2.07 µM | [19] 9.97 µM | [20] 19.1 µM
inactive: [2] | [4] | [6] | [8] | [9] | [12] | [14] | [15] | [17] | [18]

Cc1cccc2ccccc12
inactive: all assays above

Reference: PubChem BioAssay (EPA / NIEHS)
